# Tests used:
# Test in all cases: PBM binding z-score (relative to random genomic background probes); higher = stronger binding; sequences stand for … in GC…GCGATTGACAGCGTAGAATGAAGG
# [1] = system: FXR:RXRa (NR concentration 270 nM, RXRa partner concentration 90 nM)
# Method in brief: (§1)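 Binding z-scores were set against random background probes. The data came from custom Agilent 4×180K protein-binding microarrays carrying double-stranded probes with 34-nt variable regions, incubated 1 h with ligand-free nuclear receptor dimers. Partner-specific antibodies detected binding, and scanned fluorescence was regression-normalized.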
# [2] = system: LXRa:RXRa (NR concentration 270 nM, RXRa partner concentration 90 nM)
# Method in brief: as §1
# [3] = system: LXRa homodimer (NR concentration 270 nM)
# Method in brief: as §1
# [4] = system: LXRb:RXRa (NR concentration 270 nM, RXRa partner concentration 90 nM)
# Method in brief: as §1
# [5] = system: LXRb homodimer (NR concentration 270 nM)
# Method in brief: as §1
# [6] = system: PPARa:RXRa (NR concentration 270 nM, RXRa partner concentration 90 nM)
# Method in brief: as §1
# [7] = system: PPARg:RXRa (NR concentration 180 nM, RXRa partner concentration 90 nM)
# Method in brief: as §1
# [8] = system: PPARg:RXRa 270nM:90nM, anti-RXR (NR concentration 270 nM, RXRa partner concentration 90 nM)
# Method in brief: as §1
# [9] = system: PPARg:RXRa 30nM:10nM, anti-RXR (NR concentration 30 nM, RXRa partner concentration 10 nM)
# Method in brief: as §1
# [10] = system: PPARg:RXRa 90nM:30nM, anti-RXR (NR concentration 90 nM, RXRa partner concentration 30 nM)
# Method in brief: as §1
# [11] = system: PPARg:RXRa DBDmut IVT, anti-RXR (DBD mutation: RXRa K156A/R161A, NR concentration 270 nM, RXRa partner concentration 90 nM)
# Method in brief: as §1
# [12] = system: PPARg:RXRa IVT, anti-PPARg (NR concentration 270 nM, RXRa partner concentration 90 nM)
# Method in brief: as §1
# [13] = system: PPARg DBDmut:RXRa IVT, anti-PPARg (DBD mutation: PPARg1 K132A/R137A, NR concentration 270 nM, RXRa partner concentration 90 nM)
# Method in brief: as §1
# [14] = system: PPARg DBDmut IVT, anti-PPARg (DBD mutation: PPARg1 K132A/R137A, NR concentration 270 nM)
# Method in brief: as §1
# [15] = system: PPARg homodimer (NR concentration 180 nM)
# Method in brief: as §1
# [16] = system: PXR:RXRa (NR concentration 270 nM, RXRa partner concentration 90 nM)
# Method in brief: as §1
# [17] = system: PXR homodimer (NR concentration 270 nM)
# Method in brief: as §1
# [18] = system: RARa:RXR (NR concentration 270 nM, RXRa partner concentration 90 nM)
# Method in brief: as §1
# [19] = system: RARa homodimer (NR concentration 270 nM)
# Method in brief: as §1
# [20] = system: RARb:RXRa (NR concentration 270 nM, RXRa partner concentration 90 nM)
# Method in brief: as §1
Sequence,PBM binding z-score [1],PBM binding z-score [2],PBM binding z-score [3],PBM binding z-score [4],PBM binding z-score [5],PBM binding z-score [6],PBM binding z-score [7],PBM binding z-score [8],PBM binding z-score [9],PBM binding z-score [10],PBM binding z-score [11],PBM binding z-score [12],PBM binding z-score [13],PBM binding z-score [14],PBM binding z-score [15],PBM binding z-score [16],PBM binding z-score [17],PBM binding z-score [18],PBM binding z-score [19],PBM binding z-score [20]
GCTATTAGCTGAAAGGGCAACCGAATGATTCTCG,0.0536,0.222,-0.091,0.372,-0.619,1.19,1.15,2.72,0.859,2.07,0.31,0.298,-0.309,-0.672,0.621,0.34,-0.258,0.809,-0.61,1.76
CTGCCAAGGTGAACAAGGTCGTTGATTACTATTC,0.873,0.86,-0.343,1.15,-0.569,2.25,0.839,1.1,-0.107,0.638,2.22,2.18,-0.417,-1,0.571,2.35,1.73,1.9,-0.469,2.08
GCTGCTACGTCAGGTTGGTCAGCTAACGGGTACG,-0.416,-0.646,-0.592,-0.968,-0.619,-0.713,-0.0701,-0.954,-0.756,-0.888,-0.264,-0.651,-0.712,-1.19,-0.583,-0.691,-0.732,-0.51,-1.16,-0.154
CGAAAGAGGGCATGAGTTGATAGCAAATGCCGAT,0.277,0.423,-0.431,0.0383,-0.529,1.7,1.14,1.19,0.0878,0.644,2.11,1.03,0.384,-0.376,-0.223,0.604,-0.0785,0.777,-0.0626,2.08
CAAACTATGTCAAGGTCAAAGTCGGTTTGTGCCA,4.77,4.95,4.54,4.26,1.75,4.65,4.09,4.7,2.24,3.82,5.27,4.71,0.328,0.339,2.4,5,3.33,4.46,1.69,4.25
TGAATGAGGTTAAAGATCAGAGAACGTGGCGTCG,3.2,2.25,-0.274,1.7,0.104,4.43,6.08,6.65,5.22,6.58,1.89,3.53,1.38,0.333,0.79,2,0.0576,3.32,0.124,1.98
CCTGACGGGTCACGAGGTTATAGCACGACGAGCG,5.64,4.17,0.355,3.29,-0.286,5.34,5.73,5.6,1.87,3.91,2.13,3.75,0.388,0.539,3.04,4.13,0.0429,5.48,1.05,4.32
CCTCGGAGGACAACAAGAGGTCAGAGCTGCCAGA,2.12,3.5,3.68,2.35,-0.358,2.82,1.01,1.62,-0.0713,0.904,-0.155,0.669,-1.24,-1.03,1.86,3.04,0.241,3.4,0.861,3.18
TCTATTAGTTGAAAGGCAACCGACGAGTCCGTTT,0.518,0.929,0.254,0.901,0.728,1.12,0.475,2.96,4.06,3.42,2.63,0.0769,0.573,-0.131,1.05,0.694,0.704,0.467,1.11,0.44
ATCTCTAGGTAAAGATCGTTCAGTGAATGCAAAT,-0.176,1.87,-0.123,0.339,0.387,0.218,0.287,0.923,0.249,0.749,2.03,1.66,1.31,0.707,0.555,-0.16,0.0441,0.0862,0.49,-0.0299
CCGACTGGGGCAGAGGTTACCATACTCAGTACGA,0.287,0.761,-0.0955,1.34,-1.08,3.62,8.22,7.57,6.11,7.57,3.08,4.26,-0.117,-0.682,1.22,0.917,-0.23,1.94,-0.251,1.34
GGAACAAGGGCATTCGAGTTGATAGCATGGCGAT,1.63,1.37,0.0326,0.349,-0.333,1.16,0.807,0.531,-0.0599,0.199,2.21,1.65,-0.248,-0.286,0.614,3.18,0.975,0.884,0.198,2.02
CGCGAAAGGTCGGTTGAGGTGAGTATACGGATAA,2.66,1.81,-0.0594,1.38,-0.0248,2.75,0.872,1.45,0.235,0.88,0.0113,0.699,0.0036,-0.174,0.986,3.35,-0.075,3.62,0.138,3.08

# Reference: the supplement of paper PMC6555819
